Screening results from PubChem BioAssay.
Many of the other results were omitted from the sample, so hits are more common in it than they were.
RE007 growth inh: qHTS Assay for Inhibitors of the HIV-1 protein Vpr; S. pombe RE007 Vpr strain, BacTiter-Glo ATP luminescence, 24 h; actives 0.21% (n = 360,000); Potency, µM (highest dose often 92.2 µM), for the others: top-dose activity change, negative = less growth, hits mostly inhibitors; active = well fitted falling curve with a large enough effect; also: potency is read from the fitted curve at half-maximal effect; % is scaled to controls: 0 for no effect and ±100 for the full control effect; nearly all actives have a fitted effect of over 50% in size
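Fission yeast RE007 carrying one integrated HIV-1 vpr copy, seeded at OD 0.01 in PMG+AL medium with 23 nL pinned compound. Grown 24 h at 30 degrees; viability read by BacTiter-Glo luminescence after 5 min.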
TbPYK inhibitor: qHTS of Trypanosoma Brucei Inhibitors; actives 0.12% (n = 410,000); TbPYK enzyme, Kinase-Glo Plus ATP luminescence, 45 min; Potency, µM (series often up to 76.8 µM), inactives show top-dose activity, negative = inhibition, actives largely listed as inhibitors; AID 624173, 2012; pyruvate kinase (Trypanosoma brucei), Q57TT1; also: potency is read from the fitted curve at half-maximal effect; % is scaled to controls: 0 for no effect and ±100 for the full control effect; nearly all actives have a fitted effect of over 50% in size
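Luminescence from Kinase-Glo Plus, added after a 45-minute room-temperature reaction, served as the end-point read-out. The enzyme and substrate were preincubated with compound before ADP (130 uM final) initiated turnover. Concentration-effect curves came from normalized qHTS data.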
Shiga inhibitor: A qHTS for Small Molecule Inhibitors of Shiga Toxin; inhibition, % at 38.7 µM; Vero cells, Shiga toxin protein synthesis inhibition reporter; actives 9.2% (n = 290,000); AID 2315, 2010; in the data active = inhibition mostly above about 28%, no sharp cut-off; inactive = mostly below about 43%; also: 0% is about no effect
CHX counter: Cycloheximide Counterscreen for Small Molecule Inhibitors of Shiga Toxin; actives 12% (n = 300,000); cell reporter, cycloheximide protein synthesis inhibition counterscreen; max response, %; AID 2314, 2010; in the data active = max response mostly above about 13%, no sharp cut-off; inactive = mostly below about 14%; also: read at 38.3 µM for the half of the compounds with a filed dose; 0% is about no effect
Giardia FBPA inh: qHTS Assay for Inhibitors of Fructose-1,6-bisphosphate Aldolase from Giardia Lamblia; A8B2U2; Potency, µM (top dose mostly 59.6 µM), inactives show at the highest dose activity, negative = inhibition, hits mostly inhibitors; purified Giardia FBPA; actives 0.71% (n = 290,000); also: potency is read from the fitted curve at half-maximal effect; % is scaled to controls: 0 for no effect and ±100 for the full control effect; nearly all actives have a fitted effect of over 55% in size
Target sequence (A8B2U2 whole entry, looked up): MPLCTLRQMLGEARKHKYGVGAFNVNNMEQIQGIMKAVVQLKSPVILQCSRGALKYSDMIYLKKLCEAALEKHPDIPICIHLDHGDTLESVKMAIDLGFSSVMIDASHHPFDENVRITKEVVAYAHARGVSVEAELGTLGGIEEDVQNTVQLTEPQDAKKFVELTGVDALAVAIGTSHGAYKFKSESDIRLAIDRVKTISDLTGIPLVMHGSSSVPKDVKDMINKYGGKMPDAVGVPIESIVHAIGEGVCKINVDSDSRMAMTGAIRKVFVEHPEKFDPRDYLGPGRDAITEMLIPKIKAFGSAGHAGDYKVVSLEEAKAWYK
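Giardia FBPA (40 nM reagent) was preincubated 10 min at RT with compound (up to 57.5 uM final), then substrate plus GAPDH/TPI/NAD/arsenate coupling system with diaphorase/resazurin was added; resorufin fluorescence (525/598 nm) was read after 20 min.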
LmPK inhibitor: qHTS Assay for Inhibitors of Leishmania Mexicana Pyruvate Kinase (LmPK). Potency, µM (top dose mostly 57.5 µM), for the others: top-dose activity change, negative = inhibition, usual class: inhibitors. Q27686. purified LmPK, Kinase-Glo ATP luminescence, 1 h. actives 0.37% (n = 290,000); also: potency is read from the fitted curve at half-maximal effect; % is scaled to controls: 0 for no effect and ±100 for the full control effect
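Screened at intermediate enzyme activity to detect both inhibitors and activators: LmPK at 0.1 nM, with a 0.5 nM enzyme column as activation reference. PEP 0.5 mM, ADP 0.1 mM; ATP detected by luminescence after 1 h.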
An asterisk follows results filed as active; [ ] = dose if it differs, or a comment. Unless noted, calls follow the shape of the dose curve; as a rule, active = well fitted curve in the direction sought with a large enough effect; inconclusive = small, poorly fitted or top-dose-only effect, or another doubt; inactive = no such curve, though single readings can be large; an effect the other way counts as inactive or inconclusive.

How did C[C@H](CO)N1C[C@H](C)[C@@H](CN(C)C(=O)Nc2ccc(F)cc2)Oc2ncc(-c3ccc(F)cc3)cc2C1=O do in these assays?
RE007 growth inh: -1%; TbPYK inhibitor: 3%

What do the screens show for `C(=C\c1ccco1)/c1nc2ccccc2[nH]1`?
RE007 growth inh: -26%; TbPYK inhibitor: -20%; Shiga inhibitor: 70*; CHX counter: 50*; Giardia FBPA inh: -22%; LmPK inhibitor: inconclusive

What do the screens show for `COc1cc(NC(=O)C2CC(c3cccc(OC)c3OC)=NO2)cc(OC)c1OC` (stereo not given)?
RE007 growth inh: -3%; TbPYK inhibitor: -17%; Shiga inhibitor: -6; CHX counter: -1; Giardia FBPA inh: -6%; LmPK inhibitor: 3%

What do the screens show for `COc1ccc(C2CC(c3ccccc3)=NN2C(=O)c2cccs2)cc1` (stereo not given)?
RE007 growth inh: 5%; TbPYK inhibitor: 10%; Shiga inhibitor: 75*; CHX counter: 73*; Giardia FBPA inh: 3%; LmPK inhibitor: 8%

What do the screens show for `COc1ccc(S(=O)(=O)N2Cc3ccccc3CC2C(=O)Nc2nccs2)cc1OC` (stereo not given)?
RE007 growth inh: -7%; TbPYK inhibitor: -6%; Shiga inhibitor: 92*; CHX counter: 43*; Giardia FBPA inh: 3%; LmPK inhibitor: 4%

How did Cc1ccoc1C(=O)Nc1ccc2ccccc2c1 do in these assays?
RE007 growth inh: inconclusive; TbPYK inhibitor: -18%; Shiga inhibitor: 63; CHX counter: 41*; Giardia FBPA inh: -8%; LmPK inhibitor: -30%

Results for COc1ccc(NC(=O)CCCCC(=O)Nc2ccc(OC)cc2)cc1 ?
RE007 growth inh: 2%; TbPYK inhibitor: -3%; CHX counter: 1; Giardia FBPA inh: 5%; LmPK inhibitor: 0%

Results for Cc1cc(C)c[n+](CC(=O)c2ccccc2)c1 ?
RE007 growth inh: -12%; TbPYK inhibitor: 4%; Shiga inhibitor: 13; CHX counter: 0; Giardia FBPA inh: 8%; LmPK inhibitor: -6%

Results for CCCn1c(NCc2cccs2)nc2ccccc21 ?
RE007 growth inh: -12%; TbPYK inhibitor: -5%; Shiga inhibitor: 6; CHX counter: -3; Giardia FBPA inh: 0%; LmPK inhibitor: 0%

What do the screens show for `CCOC(=O)C1(CCc2ccccc2)CCN(C(=O)CCn2cncn2)CC1`?
RE007 growth inh: 6%; TbPYK inhibitor: 0%; Shiga inhibitor: 63*; CHX counter: 32*; Giardia FBPA inh: 4%; LmPK inhibitor: -1%

What do the screens show for `Cc1nn(-c2cccc([N+](=O)[O-])c2)c(N)c1-c1ccccc1`?
RE007 growth inh: -5%; TbPYK inhibitor: -3%; Shiga inhibitor: 73*; CHX counter: 39*; Giardia FBPA inh: -6%; LmPK inhibitor: 2%

What do the screens show for `Cc1ccccc1OCC(O)Cn1nnc2ccccc21` (stereo not given)?
RE007 growth inh: 20%; TbPYK inhibitor: -2%; Shiga inhibitor: 79*; CHX counter: 50*; Giardia FBPA inh: -11%; LmPK inhibitor: 1%

What do the screens show for `O=C(CCCc1ccccc1)N=C1SC2CS(=O)(=O)CC2N1c1ccccc1F` (stereo not given)?
RE007 growth inh: 7%; TbPYK inhibitor: 0%; Shiga inhibitor: -5; CHX counter: -1; Giardia FBPA inh: 3%; LmPK inhibitor: 4%

How did Cc1ccc(NC(=O)c2c(C)oc3ccc(O)c(CN4CCCCCC4)c23)cc1 do in these assays?
TbPYK inhibitor: 0%

How did C/C(=N\NC(=O)c1cccc(C)c1)c1cccc(NC(=O)c2ccco2)c1 do in these assays?
RE007 growth inh: -1%; TbPYK inhibitor: -7%; Shiga inhibitor: 32; CHX counter: 19*; Giardia FBPA inh: 0%; LmPK inhibitor: 0%

How did O=C(CSc1nnnn1C1CCCC1)N1CCOCC1 do in these assays?
RE007 growth inh: 6%; TbPYK inhibitor: -7%; Shiga inhibitor: 39; CHX counter: 36*; Giardia FBPA inh: 2%; LmPK inhibitor: 0%

What do the screens show for `CCOc1ccccc1-c1ccc(C(=O)O)s1`?
Shiga inhibitor: active; CHX counter: 44*; Giardia FBPA inh: 20%[89.2 µM]

Results for COC(=O)c1cnc(SCc2ccc(Cl)cc2)n1C ?
RE007 growth inh: 5%; TbPYK inhibitor: -11%; Shiga inhibitor: 65*; CHX counter: 47*; Giardia FBPA inh: -16%; LmPK inhibitor: -4%

Results for O=[N+]([O-])c1cccc(C=NN2CCCCCC2)c1 ?
RE007 growth inh: 3%; TbPYK inhibitor: -6%

What do the screens show for `O=[N+]([O-])c1ccc(COn2nnc3ccccc32)cc1`?
RE007 growth inh: 9%; TbPYK inhibitor: 0%; Shiga inhibitor: 45; CHX counter: 14*; Giardia FBPA inh: 0%; LmPK inhibitor: -1%

How did CC(C)(C)OC(=O)N1CCC(c2c(C(=O)NCc3ccco3)cnn2-c2ccc(F)cc2)CC1 do in these assays?
TbPYK inhibitor: -6%

How did O=C1c2ccccc2C(Nc2ccc(Cl)cn2)N1c1ccccn1 (stereo not given) do in these assays?
RE007 growth inh: -1%; TbPYK inhibitor: -8%; Shiga inhibitor: 3; CHX counter: 0; Giardia FBPA inh: -7%; LmPK inhibitor: 0%

How did COc1ccc(C2=NOC(C(=O)Nc3ccc(C(C)=O)cc3)C2)cc1OC (stereo not given) do in these assays?
RE007 growth inh: 3%; TbPYK inhibitor: -9%; Shiga inhibitor: 75*; CHX counter: 29*; Giardia FBPA inh: 4%; LmPK inhibitor: -1%

What do the screens show for `COc1ccccc1-c1noc(-c2ccc(N3CCOCC3)c([N+](=O)[O-])c2)n1`?
TbPYK inhibitor: -3%

Results for CSc1ccccc1OCc1cc(C(=O)N(C)Cc2nonc2C)no1 ?
RE007 growth inh: -8%; TbPYK inhibitor: 3%; Shiga inhibitor: 189*; CHX counter: 59*; Giardia FBPA inh: 4%; LmPK inhibitor: 2%

How did CCOc1cc(C(=O)NCCc2csc(-c3ccc(C)cc3)n2)cc(OCC)c1OCC do in these assays?
TbPYK inhibitor: -4%

Results for Cc1cc2c(s1)c1cnn(Cc3ccc(C(F)(F)F)cc3)c(=O)c1n2C ?
Shiga inhibitor: -7; CHX counter: -6

How did CCOC(=O)c1nc(N)c(=O)n(-c2ccc(C)cc2)n1 do in these assays?
RE007 growth inh: 13%; TbPYK inhibitor: -8%; Shiga inhibitor: 4; CHX counter: -1; Giardia FBPA inh: 7%; LmPK inhibitor: 2%

How did CCOC(=O)c1ccccc1NC(=O)N1CCC(CN2CCCCC2)CC1 do in these assays?
TbPYK inhibitor: 2%

Results for CC(=O)N1CCc2cc(S(=O)(=O)NC(C(=O)NCc3ccccc3)C(C)C)ccc21 (stereo not given) ?
RE007 growth inh: -3%; TbPYK inhibitor: 0%; Shiga inhibitor: 1; CHX counter: -3; Giardia FBPA inh: 0%; LmPK inhibitor: -2%
